Results on 18 compounds are retold here after PubChem BioAssay.

Assay [1] in a line: antimalarial activity against Dd2 strain (AID 2302;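 active = growth inhibition above 50% at the single 2 µM test dose, taken to imply half-maximal potency below 2 µM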;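 note: 0% = DMSO untreated growth and 100% = chloroquine plus artemisinin killed control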). Particulars: P. falciparum Dd2 in RBCs, LDH growth readout, 72 h; at 2 µM; active compounds read high.
Assay [2] is described as follows: human hepatoma cell viability loss – ATP luminescence, cytotoxicity control for P. falciparum antimalarial project, primary screen (AID 2303;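 active = inhibition above 50%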;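 note: 0% = DMSO wells and 100% = digitonin-killed cells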). Particulars: HepG2 viability, 24-48 h, at 10 µM, active compounds read high.
For assay [3], the target named is L-lactate dehydrogenase (Plasmodium falciparum (isolate CDC / Honduras)) (UniProt Q27743). Kind of assay: PfLDH activity inhibition – cell lysate, 3D7 strain, counter-screen for P. falciparum growth inhibition project (AID 2304).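 Note: 0% = vehicle and 100% = reference inhibitor.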 The conditions noted are these: P. falciparum 3D7 crude extract, LDH APAD/NBT absorbance; at 2 µM; active compounds read high.
Chain of L-lactate dehydrogenase (Plasmodium falciparum (isolate CDC / Honduras)) (Q27743 whole entry, looked up): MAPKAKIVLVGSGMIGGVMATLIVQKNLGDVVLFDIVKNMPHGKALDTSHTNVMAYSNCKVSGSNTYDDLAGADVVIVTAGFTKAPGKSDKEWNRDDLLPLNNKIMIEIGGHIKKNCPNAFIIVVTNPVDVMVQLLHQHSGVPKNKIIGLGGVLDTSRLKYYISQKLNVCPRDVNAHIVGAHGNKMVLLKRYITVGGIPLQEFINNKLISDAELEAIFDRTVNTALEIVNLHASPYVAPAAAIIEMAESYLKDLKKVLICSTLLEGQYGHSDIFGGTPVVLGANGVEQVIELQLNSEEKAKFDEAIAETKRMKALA
Assay [4] can be described thus: inhibition of 3D7 malaria parasite growth – strain 3D7 (AID 2306).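 Note: 0% = DMSO wells and 100% = chloroquine plus artemisinin control wells.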 The conditions noted are these: P. falciparum 3D7 erythrocytic growth, LDH absorbance, 72 h; at 2 µM; active compounds read high.
Assay [5] addresses Calcium-dependent protein kinase 1 (Plasmodium falciparum (isolate 3D7)) (UniProt P62344). In words: PfCDPK1 kinase inhibitors, biochemical, TCAMS library (AID 1159585; cut-off not given, nearly all actives have IC50 up to about 0.98 µM;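 note: inhibitors leave more ATP so luminescence rises with inhibition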). Particulars: recombinant PfCDPK1, Kinase-Glo ATP depletion luminescence.
For assay [6], the target named is Plasmodium falciparum protein kinase 6 (PK6, PF3D7_1337100) (UniProt Q8IDW1). In words: PfPK6 kinase inhibitors, biochemical, TCAMS library (AID 1159586). The conditions noted are these: recombinant PfPK6, Kinase-Glo ATP depletion luminescence.
Chain of Plasmodium falciparum protein kinase 6 (PK6, PF3D7_1337100) (Q8IDW1 1-305): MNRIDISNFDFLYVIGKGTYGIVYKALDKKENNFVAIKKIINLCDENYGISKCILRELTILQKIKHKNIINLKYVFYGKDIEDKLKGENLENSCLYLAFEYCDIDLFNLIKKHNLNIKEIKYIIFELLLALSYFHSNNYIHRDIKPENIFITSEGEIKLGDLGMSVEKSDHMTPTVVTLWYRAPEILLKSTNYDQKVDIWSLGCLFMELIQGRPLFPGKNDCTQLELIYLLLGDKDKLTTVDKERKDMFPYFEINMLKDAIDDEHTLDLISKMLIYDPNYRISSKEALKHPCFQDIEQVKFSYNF
In assay [7] the target is Protein kinase 7 (PK7), Plasmodium falciparum 3D7 (PF3D7_0213400) (UniProt Q7YTF7). Kind of assay: inhibition of Plasmodium PK7 catalytic activity – biochemical, TCAMS antimalarial set, Kinase-Glo luminescence (AID 1159587). The conditions noted are these: recombinant PfPK7, Kinase-Glo ATP depletion luminescence.
Chain of Protein kinase 7 (PK7), Plasmodium falciparum 3D7 (PF3D7_0213400) (Q7YTF7 1-343): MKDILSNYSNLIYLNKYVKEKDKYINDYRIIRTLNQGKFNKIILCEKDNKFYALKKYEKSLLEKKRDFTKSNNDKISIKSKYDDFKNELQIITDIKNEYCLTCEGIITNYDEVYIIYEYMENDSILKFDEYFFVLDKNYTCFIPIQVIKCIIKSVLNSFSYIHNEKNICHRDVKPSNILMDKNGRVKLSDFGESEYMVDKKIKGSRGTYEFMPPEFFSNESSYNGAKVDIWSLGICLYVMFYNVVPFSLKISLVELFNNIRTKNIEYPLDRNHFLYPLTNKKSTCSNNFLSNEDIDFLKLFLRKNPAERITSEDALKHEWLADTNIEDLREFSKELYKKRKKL
Assay [8] concerns the target Calcium-dependent protein kinase 4 (Plasmodium falciparum (isolate 3D7)) (UniProt Q8IBS5). Kind of assay: PfCDPK4 kinase inhibitors, biochemical, TCAMS library (AID 1159588; cut-off not given, nearly all actives have IC50 up to about 0.91 µM). Particulars: recombinant PfCDPK4, Kinase-Glo ATP depletion luminescence.

Unmarked numbers belong to inactive results. For part of these data: Measured potencies and affinities stand elsewhere. Activity calls are given as the source filed them. Unless noted, the rule behind the calls is not given here.

Chain of Calcium-dependent protein kinase 1 (Plasmodium falciparum (isolate 3D7)) (P62344 whole entry, looked up): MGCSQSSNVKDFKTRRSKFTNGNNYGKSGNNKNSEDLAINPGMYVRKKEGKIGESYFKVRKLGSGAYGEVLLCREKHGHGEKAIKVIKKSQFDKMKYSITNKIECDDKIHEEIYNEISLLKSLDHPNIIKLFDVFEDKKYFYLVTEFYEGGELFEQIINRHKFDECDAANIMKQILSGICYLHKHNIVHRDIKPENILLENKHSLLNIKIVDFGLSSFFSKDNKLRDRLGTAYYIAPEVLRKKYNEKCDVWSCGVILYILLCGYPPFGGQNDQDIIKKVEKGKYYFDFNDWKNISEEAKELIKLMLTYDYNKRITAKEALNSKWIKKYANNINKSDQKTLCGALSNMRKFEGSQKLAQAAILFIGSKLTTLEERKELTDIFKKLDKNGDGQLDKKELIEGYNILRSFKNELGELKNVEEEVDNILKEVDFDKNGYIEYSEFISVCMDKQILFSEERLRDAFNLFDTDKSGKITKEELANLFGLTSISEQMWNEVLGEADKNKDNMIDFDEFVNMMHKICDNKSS
Chain of Calcium-dependent protein kinase 4 (Plasmodium falciparum (isolate 3D7)) (Q8IBS5 whole entry, looked up): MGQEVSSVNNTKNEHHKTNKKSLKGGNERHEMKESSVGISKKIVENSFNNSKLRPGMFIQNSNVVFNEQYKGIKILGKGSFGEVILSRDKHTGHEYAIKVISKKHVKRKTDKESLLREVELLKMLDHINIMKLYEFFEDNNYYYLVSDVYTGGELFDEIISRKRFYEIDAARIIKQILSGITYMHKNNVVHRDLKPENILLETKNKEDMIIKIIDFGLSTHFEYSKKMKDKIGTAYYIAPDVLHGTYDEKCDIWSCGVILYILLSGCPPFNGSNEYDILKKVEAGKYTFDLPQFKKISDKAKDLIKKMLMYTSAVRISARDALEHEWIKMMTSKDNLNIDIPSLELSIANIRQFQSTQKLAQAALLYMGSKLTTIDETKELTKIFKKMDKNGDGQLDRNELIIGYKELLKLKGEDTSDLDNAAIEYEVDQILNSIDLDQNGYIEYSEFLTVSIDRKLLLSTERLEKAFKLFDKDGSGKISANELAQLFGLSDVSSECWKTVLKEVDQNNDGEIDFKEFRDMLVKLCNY

For `Cc1cc(N[C@@H](CC(C)C)C(=O)Nc2ccccc2)nc(NCc2ccccc2C)n1`, the growth inhibition in assay [1] was 81% (active); in assay [4] it was 101% (active). Moreover, the inhibition in assay [2] is 21%; in assay [3] it was 4%. Also, the outcome in assay [5], in assay [6], in assay [7] and in assay [8] was inactive.

For `CCNc1c2ccc(Cl)cc2nc2ccc(OC)cc12`, the growth inhibition is 100% (active) in assay [1] and 99% (active) in assay [4]. Moreover, the inhibition was 16% in assay [2] and 0% in assay [3]. The outcome in assay [5], in assay [6], in assay [7] and in assay [8] was inactive.

As to `CN1CCN(c2ccnc3ccc(NC(=O)Nc4c(Cl)cccc4Cl)cc23)CC1`, the growth inhibition was 12% in assay [1] and 96% (active) in assay [4]. Moreover, the figures for the inhibition in assay [2] and in assay [3] were 11% and -1%, respectively. For the same compound, the outcome in assay [5], in assay [6], in assay [7] and in assay [8] was inactive.

Regarding `N#Cc1ccc2[nH]cc(C(=O)CCCCCN(Cc3ccccc3)Cc3ccccc3)c2c1`, the growth inhibition in assay [1] was 97% (active); in assay [4] it was 93% (active). The inhibition was 10% in assay [2] and 2% in assay [3]. For the same compound, the outcome in assay [5], in assay [6], in assay [7] and in assay [8] was inactive.

In the case of `CCCNC(=O)Nc1cc2cc(-c3ccc(CN4CCCC4)cc3)ccc2n2c(C)nnc12`, the growth inhibition in assay [1] is 11%; in assay [4], 93% (active). For the same compound, the inhibition in assay [2] was 67% (active); in assay [3], 0%. The outcome in assay [5], in assay [6], in assay [7] and in assay [8] was inactive.

For `Cc1ccc(C)c(Sc2ccc(NC(=O)CN3CCN(C(=O)c4ccco4)CC3)cc2)c1`, the growth inhibition in assay [1] is 93% (active); in assay [4], 96% (active). Further, the inhibition in assay [2] is 28%; in assay [3], 1%. For the same compound, the outcome in assay [5], in assay [6], in assay [7] and in assay [8] was inactive.

For the compound `O=C(NCCN1CCC(NC(=O)c2ccc(-c3ccccn3)s2)CC1)c1ccc(Cl)c(Cl)c1`, the growth inhibition was 48% in assay [1] and 97% (active) in assay [4]. In addition, the inhibition in assay [2] is 24%; in assay [3] it was -5%. Also, the outcome in assay [5], in assay [6], in assay [7] and in assay [8] was inactive.

Regarding `O=C1C2C(C(=O)N1c1ccccc1)[C@H]1S[C@@H]2c2c1ccc1ccccc21` (some centres undefined), the growth inhibition is 7% in assay [1] and 96% (active) in assay [4]. Besides, the inhibition is -5% in assay [2] and -1% in assay [3]. The outcome in assay [5], in assay [6], in assay [7] and in assay [8] was inactive.

In the case of `c1ccc2[nH]c(-c3ccc(-c4ccc(CN5CCC(N6CCCCC6)CC5)cc4)s3)nc2c1`, the growth inhibition was 100% (active) in assay [1] and 99% (active) in assay [4]. For the same compound, the results for the inhibition in assay [2] and in assay [3] were 26% and -5%, respectively. Further, the outcome in assay [5], in assay [6], in assay [7] and in assay [8] was inactive.

`Cc1cccc2[nH]c(-c3ccc(-c4cccc(CN5CCC(C(N)=O)CC5)c4)s3)nc12`: the growth inhibition in assay [1] was 16%; in assay [4] it was 86% (active). The inhibition in assay [2] was 1%; in assay [3], 4%. In addition, the outcome in assay [5], in assay [6], in assay [7] and in assay [8] was inactive.

`COc1ccc(C(=O)Nc2ccc3nc(N4CCCCC4)cc(C)c3c2)cc1OC`: the growth inhibition in assay [1] was 7%; in assay [4], 92% (active). For the same compound, the inhibition was 15% in assay [2] and 3% in assay [3]. For the same compound, the result in assay [5], in assay [6], in assay [7] and in assay [8] was inactive.

Turning to `COc1ccc2nccc([C@@H](O)CN3CCC(NC(=O)/C(=C/c4ccccc4)c4ccc(-c5ccccc5)cc4)CC3)c2c1`, the values for the growth inhibition in assay [1] and in assay [4] were 38% and 94% (active), respectively. For the same compound, the inhibition was 4% in assay [2] and 0% in assay [3]. Moreover, the outcome in assay [5], in assay [6], in assay [7] and in assay [8] was inactive.

As to `O=C(Nc1ccc(-c2ccccc2)cc1)Nc1cccc(Cn2nc(Cl)c(N3CCCNCC3)cc2=O)c1`, the growth inhibition was 37% in assay [1] and 101% (active) in assay [4]. The results for the inhibition in assay [2] and in assay [3] were 13% and -2%, respectively. The result in assay [5], in assay [6], in assay [7] and in assay [8] was inactive.

Consider `COc1ccc(Cl)cc1NC(=O)Nc1ccc2c(c1)CCN(C1CCC1)CC2`, for which the figures for the growth inhibition in assay [1] and in assay [4] were 19% and 98% (active), respectively. The inhibition is 38% in assay [2] and -2% in assay [3]. The result in assay [5], in assay [6], in assay [7] and in assay [8] was inactive.

For the compound `Cc1cccc2[nH]c(-c3ccc(-c4cccc(NC(=O)C(C)CN(C)C)c4)cc3)nc12` (centres undefined), the figures for the growth inhibition in assay [1] and in assay [4] were 61% (active) and 99% (active), respectively. Also, the values for the inhibition in assay [2] and in assay [3] were 20% and 1%, respectively. Also, the result in assay [5], in assay [6], in assay [7] and in assay [8] was inactive.

On to `O=C(Nc1ccccc1-c1ccccc1)C1CCCN1C(=O)Nc1ccc(Cl)cc1` (centres undefined), for which the growth inhibition was 90% (active) in assay [1] and 96% (active) in assay [4]. Besides, the inhibition in assay [2] was -6%; in assay [3], -4%. The outcome in assay [5], in assay [6], in assay [7] and in assay [8] was inactive.

Consider `CN(C)CCN(C)Cc1ccc(-c2ccc(NC(=O)c3ccc(Cl)cc3)cc2)cc1`, for which the growth inhibition in assay [1] is 19%; in assay [4] it was 91% (active). Moreover, the inhibition in assay [2] was 51% (active); in assay [3] it was -2%. The result in assay [5], in assay [6], in assay [7] and in assay [8] was inactive.

Take `Cc1c(OC(C)C)nc2ccccc2c1C(=O)N[C@H](c1cccc(F)c1)C1CC1`: the growth inhibition in assay [1] is 34%; in assay [4] it was 83% (active). The inhibition in assay [2] is 6%; in assay [3], 3%. Besides, the outcome in assay [5], in assay [6], in assay [7] and in assay [8] was inactive.
